# Measured values as given in PubChem BioAssay (EPA / NIEHS).
# Records with an inconclusive call do not appear. The source made the active and inactive calls. How the source made its calls, unless noted: active means hit-call score of the fitted dose curve at least 0.9, where 1 is the maximum; inconclusive means response in the unintended direction; inactive means score below 0.9.
# Legend:
# [1] = Tanguay_ZF_120hpf_PE_legacy: (Legacy) Oregon State University Tanguay Lab 120 Hour Post-fertilization zebrafish Assay for Pericardial Edema (AID 2283640);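 on AC50: potency for increased incidence of pericardial edema versus DMSO baseline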
# Summary of the method: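 Scoring was binary, by brightfield microscopy at 120 hpf, and skipped where mortality occurred. Wild-type embryos were kept under sealed, foil-covered static exposure at 28C in 0.64% (vol/vol) DMSO.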
# [2] = Tanguay_ZF_120hpf_BRAI_legacy: (Legacy) Oregon State University Tanguay Lab 120 Hour Post-fertilization zebrafish Assay for Brain Malformation (AID 2283641)
# Summary of the method: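 Binary brightfield scoring of brain malformation at 120 hpf in Tropical 5D larvae held under static exposure at 28C (0.64% v/v DMSO), non-mortality endpoints skipped if dead. Positive control: 5uM trimethyltin chloride; fit versus DMSO.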
# [3] = Tanguay_ZF_120hpf_SOMI_legacy: (Legacy) Oregon State University Tanguay Lab 120 Hour Post-fertilization zebrafish Assay for Somite Malformation (AID 2283647)
# Summary of the method: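 Binary somite-defect scoring at 120 hpf, omitted for embryos that died, in wild-type (Tropical 5D) zebrafish with chorion removed by pronase at 4 hpf; static exposure began 6 hpf, single embryos per well, 28C, 0.64% DMSO; fitted positive versus DMSO.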
# [4] = Tanguay_ZF_120hpf_PFIN_legacy: (Legacy) Oregon State University Tanguay Lab 120 Hour Post-fertilization zebrafish Assay for Pectoral Fin Malformation (AID 2283648);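 further: each larva judged yes or no for fin defect by brightfield with dead larvae skipped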
# Summary of the method: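 5D WT zebrafish; pronase dechorionation 4 hpf; 1 embryo/well at 6 hpf; static exposure to 120 hpf, 28C, sealed, foil-covered; final DMSO 0.64% v/v; 5 uM trimethyltin chloride positive control; fin defect scored yes/no.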
# [5] = Tanguay_ZF_120hpf_CFIN_legacy: (Legacy) Oregon State University Tanguay Lab 120 Hour Post-fertilization zebrafish Assay for Caudal Fin Malformation (AID 2283649)
# Summary of the method: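 Binary brightfield scoring of caudal fin defects at 120 hpf after static, light-shielded exposure at 28C from 6 hpf. Tropical 5D embryos, chorion removed with pronase at 4 hpf, final DMSO 0.64%.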
# [6] = Tanguay_ZF_120hpf_PIG_legacy: (Legacy) Oregon State University Tanguay Lab 120 Hour Post-fertilization zebrafish Assay for Pigmentation Malformation (AID 2283650)
# Summary of the method: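 Pronase dechorionation at 4 hpf; embryos plated at 6 hpf, one per well; static exposure, sealed and foil-covered, 28C, to 120 hpf; pigmentation read by brightfield, binary; DMSO 0.64% baseline, 5uM trimethyltin chloride positive control.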
# [7] = Tanguay_ZF_120hpf_CIRC_legacy: (Legacy) Oregon State University Tanguay Lab 120 Hour Post-fertilization zebrafish Assay for Circulatory Malformation (AID 2283651)
# Summary of the method: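 Read-out: presence or absence of circulatory malformation at 120 hpf, scored by brightfield microscopy, fitted in the gain-of-signal direction against DMSO baseline. Wild-type 5D larvae were exposed from 6 hpf after enzymatic chorion removal.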
# [8] = Tanguay_ZF_120hpf_SWIM_legacy: (Legacy) Oregon State University Tanguay Lab 120 Hour Post-fertilization zebrafish Assay for Swim Bladder Malformation (AID 2283654);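 further: swim bladder malformation in each larva scored yes or no under brightfield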
# Summary of the method: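 Embryos lacking chorions were exposed individually and statically to test chemical from 6 to 120 hpf at 28C, with 0.64% DMSO as vehicle. At 120 hpf, swim bladder malformation was recorded as present or absent by brightfield microscopy.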
# [9] = Tanguay_ZF_120hpf_TRUN_legacy: (Legacy) Oregon State University Tanguay Lab 120 Hour Post-fertilization zebrafish Assay for Truncated Body (AID 2283655)
# Summary of the method: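 Binary presence/absence of truncated body is recorded at 120 hpf by brightfield, with non-mortality endpoints skipped after death. Exposure is static from 6 hpf in sealed dark plates at 28C, using dechorionated wild-type zebrafish, 0.64% DMSO.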
# [10] = Tanguay_ZF_120hpf_NC_legacy: (Legacy) Oregon State University Tanguay Lab 120 Hour Post-fertilization zebrafish Assay for Notochord and Tail Malformation (AID 2283656)
# Summary of the method: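 Dechorionated Tropical 5D wild-type zebrafish embryos, one per well from 6 hpf, statically exposed to 120 hpf at 28C in 0.64% DMSO final. Notochord distortion scored present/absent by brightfield; dead embryos excluded.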
# [11] = Tanguay_ZF_120hpf_TR_legacy: (Legacy) Oregon State University Tanguay Lab 120 Hour Post-fertilization zebrafish Assay for Touch Response (AID 2283667)
# Summary of the method: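 5D WT embryos; static exposure to 120 hpf, 28C, sealed/dark; DMSO 0.64% v/v final. TR scored present/absent; dead embryos excluded. Pos ctrl 5uM trimethyltin chloride.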
# [12] = CCTE_Padilla_ZF_144hpf_TERATOSCORE: (Legacy) CCTE's 144 Hour Post-fertilization zebrafish Assay Teratoscore, Padilla Lab (AID 2283679; active means hit-call score of the fitted dose curve at least 0.9, where 1 is the maximum; inactive means score below 0.9;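 on AC50: zebrafish embryos with chorions exposed by immersion from 6-8 hpf to 5 dpf with daily renewal; teratogenicity score from eye scoring of death hatching and malformations at 144 hpf; higher score means more developmental defects relative to DMSO baseline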)
# Summary of the method: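 Larvae scored by eye at 144 hpf for death, hatching and malformations after a day in clean Hanks'. Before that, daily-renewed exposure at 80 uM (0.4% DMSO, 26C) from roughly 6-8 hpf through 5 dpf, 4 embryos per chemical.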
# [13] = test system: Thyroperoxidase (TPO), gene 54314; assay: CCTE_Simmons_AUR_rTPO: CCTE's Amplex UltraRed Assay for Thyroperoxidase (TPO) Inhibition, Simmons Lab (AID 2283662);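 further: potency for loss of signal meaning inhibition of peroxidase activity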
# Summary of the method: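 Endpoint is decreased Amplex UltraRed fluorescence after a 30-min, 37C reaction of rat thyroid microsomes with 300 uM H2O2. Eight test concentrations (5 nM–87.5 uM final) in 0.5% DMSO, three biological replicates each.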
# [14] = CCTE_Simmons_CellTiterGLO_HEK293T: Viability Assessment in CCTE's Assays for Thyroperoxidase (TPO) Inhibition, Simmons Lab (AID 2283665);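 further: cells exposed to compound for 24 h before readout; actives reduce ATP signal below DMSO vehicle meaning cytotoxicity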
# Summary of the method: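 HEK293T, 10 000 cells/well, DMEM + 1% FBS; 8-pt titration 5 nM–87.5 uM [final], 0.5% DMSO; 24 hr, 37C, 5% CO2; CellTiter-Glo luminescence; n=3 biological replicates.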
# [15] = STM_H9_OrnithineISnorm_perc: Stemina devTOX quickPredict H9 human embryonic stem cell (hESC)-based Assay for Ornithine (ORN) Metabolite Biomarker, Normalized (AID 2283712; active means hit-call score of the fitted dose curve at least 0.9, where 1 is the maximum; inactive means score below 0.9;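 further: ornithine released into spent medium during last day measured by mass spectrometry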)
# Summary of the method: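 H9 human embryonic stem cells kept pluripotent receive test chemical over 72 h, refreshed daily by media exchange. Media from the closing 24 h is deproteinized and analysed by UPLC-HRMS on an amide column; ornithine signal is scaled to labelled standard and vehicle.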
# [16] = read-out: kallikrein-3 (KLK3), KLK3 (gene 354); assay: LTEA_HepaRG_KLK3: Life Technologies and Expression Analysis (LTEA) Assay for kallikrein-3 (KLK3) using HepaRG (AID 2283652; active means hit-call score of the fitted dose curve at least 0.9, where 1 is the maximum; inactive means score below 0.9); conditions: mRNA level, 48 h; actives raise or lower the signal
# Summary of the method: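 Differentiated human HepaRG cells in serum-free induction medium exposed 48 h in duplicate, eight-point half-log series from 100 uM in 0.5% DMSO. KLK3 mRNA by qRT-PCR, normalised to ACTB, GAPDH, POLR2A; bidirectional fit versus DMSO.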
# [17] = read-out: solute carrier (SLC22A6), SLC22A6 (gene 9356); assay: LTEA_HepaRG_SLC22A6: Life Technologies and Expression Analysis (LTEA) Assay for solute carrier (SLC22A6) using HepaRG (AID 2283653; active means hit-call score of the fitted dose curve at least 0.9, where 1 is the maximum; inactive means score below 0.9); conditions: mRNA level, 48 h; actives raise or lower the signal
# Summary of the method: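 SLC22A6 transcript was measured by TaqMan qRT-PCR, normalized to three housekeeping genes, after 48 h duplicate exposure of HepaRG cells (100 uM top, half-log steps, 0.5% DMSO); bidirectional fit against vehicle.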
# [18] = read-out: solute carrier (SLC10A1), SLC10A1 (gene 6554); assay: LTEA_HepaRG_SLC10A1: Life Technologies and Expression Analysis (LTEA) Assay for solute carrier (SLC10A1) using HepaRG (AID 2283657; active means hit-call score of the fitted dose curve at least 0.9, where 1 is the maximum; inactive means score below 0.9); conditions: mRNA level, 48 h; actives raise or lower the signal
# Summary of the method: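 Transcript levels were measured by qRT-PCR after human HepaRG cells received test chemical for 48 hours, up to 100 uM in half-log dilutions. Values come from bidirectional concentration-response fitting relative to 0.5% DMSO vehicle.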
# [19] = read-out: matrix metalloproteinase-1 (MMP1), MMP1 (gene 4312); assay: LTEA_HepaRG_MMP1: Life Technologies and Expression Analysis (LTEA) Assay for matrix metalloproteinase-1 (MMP1) using HepaRG (AID 2283658; active means hit-call score of the fitted dose curve at least 0.9, where 1 is the maximum; inactive means score below 0.9); conditions: mRNA level, 48 h; actives raise or lower the signal
# Summary of the method: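 qRT-PCR (TaqMan, Fluidigm arrays) of MMP1 transcript, normalized against three housekeeping genes and fitted in both directions relative to 0.5% DMSO vehicle. Human HepaRG cultures received duplicate 48 h exposures across 8 points, highest 100 uM with half-log steps.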
# [20] = read-out: Cytochrome P450 (CYP24A1_1), CYP24A1 (gene 1591); assay: LTEA_HepaRG_CYP24A1_1: Life Technologies and Expression Analysis (LTEA) Assay for Cytochrome P450 (CYP24A1_1) using HepaRG (AID 2283671; active means hit-call score of the fitted dose curve at least 0.9, where 1 is the maximum; inactive means score below 0.9); conditions: mRNA level, 48 h; actives raise or lower the signal
# Summary of the method: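 In this test, gene induction or suppression of CYP24A1 in human HepaRG liver cells is measured by qRT-PCR after 48 h chemical treatment (eight concentrations, maximum 100 uM). Values are fitted bidirectionally relative to DMSO.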
compound,measurement,setting,value
CCc1nn(C2CCCCC2)c2cc(C3(C#N)CCC(C(=O)O)CC3)ccc12 (stereo not given),AC50,[1],270 nM (active)
same,AC50,[2],2710 nM (active)
same,AC50,[3],506 nM (active)
same,AC50,[4],563 nM (active)
same,AC50,[5],150 nM (active)
same,outcome,[6],inactive
same,outcome,[7],inactive
same,AC50,[8],419 nM (active)
same,AC50,[9],171 nM (active)
same,outcome,[10],inactive
same,AC50,[11],2480 nM (active)
same,AC50,[12],263 nM (active)
O=c1c(-c2ccc(O)cc2)coc2cc(O)ccc12,outcome,[1],inactive
same,outcome,[3],inactive
same,outcome,[4],inactive
same,outcome,[6],inactive
same,outcome,[7],inactive
same,outcome,[8],inactive
same,outcome,[9],inactive
same,outcome,[10],inactive
same,AC50,[13],9200 nM (active)
same,AC50,[14],393 nM (active)
same,outcome,[11],inactive
same,outcome,[12],inactive
CN1CCC[C@H]1c1cccnc1,outcome,[1],inactive
same,outcome,[2],inactive
same,outcome,[3],inactive
same,outcome,[4],inactive
same,outcome,[5],inactive
same,outcome,[6],inactive
same,outcome,[8],inactive
same,outcome,[9],inactive
same,outcome,[10],inactive
same,outcome,[11],inactive
same,outcome,[15],inactive
OCCC(F)(F)C(F)(F)C(F)(F)C(F)(F)C(F)(F)C(F)(F)C(F)(F)C(F)(F)F,outcome,[2],inactive
same,outcome,[3],inactive
same,outcome,[4],inactive
same,outcome,[5],inactive
same,outcome,[6],inactive
same,outcome,[7],inactive
same,outcome,[8],inactive
same,outcome,[9],inactive
same,outcome,[10],inactive
same,outcome,[11],inactive
same,outcome,[12],inactive
CCOC(=O)CC(O)(CC(=O)OCC)C(=O)OCC,outcome,[1],inactive
same,outcome,[2],inactive
same,outcome,[3],inactive
same,outcome,[4],inactive
same,outcome,[6],inactive
same,outcome,[7],inactive
same,outcome,[8],inactive
same,outcome,[9],inactive
same,outcome,[10],inactive
same,outcome,[11],inactive
CC(C)CCCCCCOC(=O)CCCCC(=O)OCCCCCCC(C)C,outcome,[1],inactive
same,outcome,[2],inactive
same,outcome,[3],inactive
same,outcome,[5],inactive
same,outcome,[6],inactive
same,outcome,[7],inactive
same,outcome,[8],inactive
same,outcome,[9],inactive
same,outcome,[10],inactive
same,outcome,[11],inactive
CCCCCCCCCCCCc1ccccc1S(=O)(=O)O,outcome,[1],inactive
same,outcome,[3],inactive
same,outcome,[4],inactive
same,outcome,[5],inactive
same,outcome,[7],inactive
same,outcome,[8],inactive
same,outcome,[9],inactive
same,outcome,[10],inactive
same,AC50,[13],37300 nM (active)
same,AC50,[14],33900 nM (active)
same,outcome,[11],inactive
same,AC50,[12],3260 nM (active)
same,AC50,[15],6.95 nM (active)
O=C(OCCOCCOC(=O)c1ccccc1)c1ccccc1,outcome,[1],inactive
same,outcome,[2],inactive
same,outcome,[4],inactive
same,outcome,[5],inactive
same,outcome,[6],inactive
same,outcome,[7],inactive
same,outcome,[16],inactive
same,outcome,[17],inactive
same,outcome,[8],inactive
same,outcome,[9],inactive
same,outcome,[18],inactive
same,outcome,[19],inactive
same,outcome,[11],inactive
same,outcome,[20],inactive
same,AC50,[12],1740 nM (active)
same,outcome,[15],inactive
